Test results reported in PubChem BioAssay (NCI).
The panel holds about 83,000 compounds, 20% with a hit somewhere; the sample as a whole holds those more often.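 Activity criterion: percent growth below 10, measured after cells in 96-well plates were exposed to a single compound concentration for 48 hours.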 Calls of active or inactive are those of the source.

Columns and labels:
Assay in all cases: NCI-60 one-dose screen, 48 h (100 = growth as untreated, 0 = no growth, -100 = all killed)
NCI-H23 lung = settings: 10 µM unless noted
NCI-H226 lung = settings: 10 µM unless noted
NCI-H322M lung = settings: 10 µM unless noted
HOP-62 NSCLC = settings: 10 µM unless noted
NCI-H460 lung = settings: 10 µM unless noted
HOP-92 NSCLC = settings: 10 µM unless noted
NCI-H522 lung = settings: 10 µM unless noted
A549/ATCC NSCLC = settings: 10 µM unless noted
786-0 renal = settings: 10 µM unless noted
COLO 205 colon = settings: 10 µM unless noted
DU-145 prostate = settings: 10 µM unless noted
K-562 leukemia = settings: 10 µM unless noted
MALME-3M melanoma = settings: 10 µM unless noted
MDA-MB-231 breast = settings: 10 µM unless noted
RXF 393 renal = settings: 10 µM unless noted
SF-268 CNS = settings: 10 µM unless noted
SF-295 CNS = settings: 10 µM unless noted
SF-539 CNS = settings: 10 µM unless noted
UACC-257 melanoma = settings: 10 µM
M14 melanoma = settings: 10 µM unless noted

Measured: growth

CCOC(=O)c1nn(-c2ccc(C)cc2)c(=O)c2c(N)c(C#N)c(-c3ccc(OC)cc3)cc12
inactive: NCI-H23 lung 101% | NCI-H226 lung 94.4% | NCI-H322M lung 97.4% | HOP-62 NSCLC 81.3% | NCI-H460 lung 101% | HOP-92 NSCLC 91.9% | NCI-H522 lung 86.7% | A549/ATCC NSCLC 108% | 786-0 renal 108% | COLO 205 colon 110% | DU-145 prostate 109% | K-562 leukemia 118% | MALME-3M melanoma 93.8% | MDA-MB-231 breast 84.8% | RXF 393 renal 104% | SF-268 CNS 95.5% | SF-295 CNS 103% | SF-539 CNS 102% | UACC-257 melanoma 107% | M14 melanoma 102%

CCN1C(=O)N(CC)C2SC(N/N=C/c3ccc(OC)cc3)=NC21 (stereo not given)
active: NCI-H460 lung 2.55% | COLO 205 colon 2.66% | SF-295 CNS 8.27% | SF-539 CNS -8.3% | M14 melanoma 3.93%
inactive: NCI-H23 lung 24.6% | NCI-H226 lung 51.2% | NCI-H322M lung 42.1% | HOP-62 NSCLC 48% | HOP-92 NSCLC 36.4% | NCI-H522 lung 17.1% | A549/ATCC NSCLC 23.9% | 786-0 renal 19.6% | DU-145 prostate 11.2% | K-562 leukemia 15.7% | MALME-3M melanoma 45.8% | MDA-MB-231 breast 23.4% | RXF 393 renal 19.6% | SF-268 CNS 49.7% | UACC-257 melanoma 80.4%

Oc1ccccc1-c1nnc(SCc2ccc(O)c3ncccc23)o1
inactive: NCI-H23 lung 23.5% | NCI-H226 lung 67.5% | NCI-H322M lung 64.2% | HOP-62 NSCLC 31.1% | NCI-H522 lung 20.7% | A549/ATCC NSCLC 27.5% | 786-0 renal 32.2% | COLO 205 colon 113% | DU-145 prostate 29.6% | K-562 leukemia 19.8% | MALME-3M melanoma 30.3% | MDA-MB-231 breast 60.6% | RXF 393 renal 29.4% | SF-268 CNS 34.1% | SF-295 CNS 15.3% | SF-539 CNS 37% | UACC-257 melanoma 25.2% | M14 melanoma 27.4%
active: NCI-H460 lung 5.53% | HOP-92 NSCLC -8.17%

O=C(CCCCCCN1CC(=O)N2[C@@H](c3cccc(Br)c3)c3[nH]c4ccccc4c3C[C@H]2C1=O)NO
inactive: NCI-H23 lung 43.1% | NCI-H226 lung 91.7% | NCI-H322M lung 42.2% | HOP-62 NSCLC 30.2% | NCI-H460 lung 26.4% | A549/ATCC NSCLC 59.4% | 786-0 renal 46.6% | DU-145 prostate 24.2% | K-562 leukemia 15.5% | MALME-3M melanoma 29.3% | MDA-MB-231 breast 11.7% | SF-268 CNS 24.9% | SF-295 CNS 15.6% | SF-539 CNS 32.2% | UACC-257 melanoma 44.9% | M14 melanoma 27.4%
active: HOP-92 NSCLC 2% | NCI-H522 lung 8.55% | COLO 205 colon 7.27% | RXF 393 renal -16.7%

Fc1ccccc1/C=C(/C1=NCCN1)n1cnc2ccccc21
inactive: NCI-H23 lung 96% | NCI-H226 lung 83.2% | NCI-H322M lung 90% | HOP-62 NSCLC 106% | NCI-H460 lung 104% | HOP-92 NSCLC 73.7% | NCI-H522 lung 94.3% | A549/ATCC NSCLC 107% | 786-0 renal 99% | COLO 205 colon 123% | DU-145 prostate 97.2% | K-562 leukemia 94.1% | MALME-3M melanoma 91% | MDA-MB-231 breast 93.4% | RXF 393 renal 84.1% | SF-268 CNS 90.9% | SF-295 CNS 100% | SF-539 CNS 95.6% | UACC-257 melanoma 96.9% | M14 melanoma 95.1%

CCOC(=O)C1=C(C)Nc2nc3ccccc3n2C1c1ccccc1 (stereo not given)
inactive: NCI-H23 lung 97% | NCI-H226 lung 104% | NCI-H322M lung 104% | HOP-62 NSCLC 100% | NCI-H460 lung 74.7% | HOP-92 NSCLC 95.7% | NCI-H522 lung 93.3% | A549/ATCC NSCLC 92.7% | 786-0 renal 95.4% | COLO 205 colon 104% | DU-145 prostate 105% | K-562 leukemia 76.1% | MALME-3M melanoma 94.3% | MDA-MB-231 breast 95.8% | RXF 393 renal 107% | SF-268 CNS 102% | SF-295 CNS 102% | SF-539 CNS 96.9% | UACC-257 melanoma 97.4% | M14 melanoma 102%

CCn1c2ccc(/C=N/NS(=O)(=O)CCN(C)C)cc2c2cc(/C=N/NS(=O)(=O)CCN(C)C)ccc21
inactive: NCI-H23 lung 97.4% | NCI-H226 lung 96.5% | NCI-H322M lung 85.7% | HOP-62 NSCLC 82.7% | NCI-H460 lung 101% | HOP-92 NSCLC 92.2% | NCI-H522 lung 86.6% | A549/ATCC NSCLC 101% | 786-0 renal 92% | COLO 205 colon 115% | DU-145 prostate 105% | K-562 leukemia 94.1% | MALME-3M melanoma 85.3% | MDA-MB-231 breast 89.7% | RXF 393 renal 96.6% | SF-268 CNS 90.2% | SF-295 CNS 103% | SF-539 CNS 90.5% | UACC-257 melanoma 103% | M14 melanoma 104%

CC(C)C(=O)Nc1ccc(-c2nc(-c3cccc(O)c3)c(-c3ccnc(Br)c3)[nH]2)cc1
inactive: NCI-H23 lung 63.4% | NCI-H226 lung 65.4% | NCI-H322M lung 65.8% | HOP-62 NSCLC 42.6% | NCI-H460 lung 46.5% | HOP-92 NSCLC 39.5% | NCI-H522 lung 48.4% | A549/ATCC NSCLC 69.8% | 786-0 renal 12.9% | COLO 205 colon 59.3% | DU-145 prostate 69.3% | MALME-3M melanoma 40.8% | MDA-MB-231 breast 58.5% | SF-268 CNS 54.8% | SF-539 CNS 34.5% | UACC-257 melanoma 52.7% | M14 melanoma 49.4%
active: K-562 leukemia 7.32% | RXF 393 renal -31.5% | SF-295 CNS -40.5%

O=C(CCCCCCN1CC(=O)N2[C@@H](c3ccc(Cl)c(F)c3)c3[nH]c4ccccc4c3C[C@H]2C1=O)NO
inactive: NCI-H23 lung 95.3% | NCI-H226 lung 101% | NCI-H322M lung 86.1% | HOP-62 NSCLC 78.8% | NCI-H460 lung 79.5% | HOP-92 NSCLC 92.2% | NCI-H522 lung 71.7% | A549/ATCC NSCLC 104% | 786-0 renal 93.9% | COLO 205 colon 97.4% | DU-145 prostate 87.8% | K-562 leukemia 53.7% | MALME-3M melanoma 59.8% | MDA-MB-231 breast 75.9% | RXF 393 renal 100% | SF-268 CNS 106% | SF-295 CNS 78.7% | SF-539 CNS 83.8% | UACC-257 melanoma 82% | M14 melanoma 82.4%

C#C[C@]1(O)CC[C@H]2[C@@H]3CC=C4c5sc(C6CCOCC6)nc5CC[C@]4(C)[C@H]3CC[C@@]21C
inactive: NCI-H23 lung 74.4% | NCI-H226 lung 82.5% | NCI-H322M lung 84.1% | HOP-62 NSCLC 90.5% | NCI-H460 lung 79.8% | HOP-92 NSCLC 103% | NCI-H522 lung 80.8% | A549/ATCC NSCLC 73.2% | 786-0 renal 62.7% | COLO 205 colon 103% | DU-145 prostate 97.9% | K-562 leukemia 13.2% | MALME-3M melanoma 88.8% | MDA-MB-231 breast 73.9% | SF-268 CNS 91.2% | SF-295 CNS 37.8% | SF-539 CNS 56.5% | UACC-257 melanoma 78.3% | M14 melanoma 59.8%
active: RXF 393 renal 4.95%

O=C1Nc2cc(OC(F)(F)F)ccc2Oc2ccc(-c3ccnc(N4CCNCC4)c3)cc21
active: NCI-H460 lung -80.6% | HOP-92 NSCLC -0.729% | NCI-H522 lung -57.2% | A549/ATCC NSCLC 9.42% | 786-0 renal -62.7% | COLO 205 colon -80.2% | DU-145 prostate -48.5% | K-562 leukemia -11.4% | MALME-3M melanoma -79.3% | MDA-MB-231 breast -38.2% | RXF 393 renal -73.4% | SF-295 CNS -25.7% | SF-539 CNS -89.8% | M14 melanoma -90.5%
inactive: NCI-H23 lung 27.4% | NCI-H226 lung 53% | NCI-H322M lung 39% | HOP-62 NSCLC 21.6% | SF-268 CNS 26.8% | UACC-257 melanoma 77.3%

Oc1ccc(CSc2nnc(-c3ccc(Br)cc3)n2-c2ccccc2)c2cccnc12
inactive: NCI-H23 lung 38.2% | NCI-H226 lung 44.7% | NCI-H322M lung 52.4% | HOP-62 NSCLC 16.1% | HOP-92 NSCLC 31.9% | NCI-H522 lung 28.5% | A549/ATCC NSCLC 26.3% | 786-0 renal 43.2% | COLO 205 colon 99.6% | DU-145 prostate 39.2% | K-562 leukemia 15.8% | MALME-3M melanoma 52% | MDA-MB-231 breast 59.2% | RXF 393 renal 71.5% | SF-268 CNS 32.7% | SF-539 CNS 16.8% | UACC-257 melanoma 25.2% | M14 melanoma 30.1%
active: NCI-H460 lung 7.57% | SF-295 CNS 6.74%

COc1cc(/C=N/n2cnc3oc(-c4ccccc4)cc3c2=N)cc(CN2CCCC2)c1O
active: NCI-H460 lung -58.6% | 786-0 renal -81% | DU-145 prostate 7.65% | K-562 leukemia 0.0184% | MALME-3M melanoma -45% | MDA-MB-231 breast -70%
inactive: NCI-H23 lung 103% | NCI-H226 lung 90.5% | NCI-H322M lung 96.7% | HOP-62 NSCLC 85.5% | HOP-92 NSCLC 77.9% | NCI-H522 lung 96.4% | A549/ATCC NSCLC 64.7% | COLO 205 colon 11.8% | RXF 393 renal 15.7% | SF-268 CNS 88.6% | SF-295 CNS 90.5% | SF-539 CNS 93.5% | UACC-257 melanoma 109% | M14 melanoma 14.1%

CSc1ccc(/C(=N/N=C(N)N)c2ccccc2)cc1
active: NCI-H460 lung 6.46% | COLO 205 colon 0.455% | SF-295 CNS 5.99% | SF-539 CNS -8.23% | M14 melanoma 9.73%
inactive: NCI-H23 lung 29.2% | NCI-H226 lung 50.6% | NCI-H322M lung 50.9% | HOP-62 NSCLC 49.3% | HOP-92 NSCLC 34.4% | NCI-H522 lung 11.8% | A549/ATCC NSCLC 27.4% | 786-0 renal 31% | DU-145 prostate 15.2% | K-562 leukemia 25.2% | MALME-3M melanoma 50.6% | MDA-MB-231 breast 29.5% | RXF 393 renal 15.4% | SF-268 CNS 53.6% | UACC-257 melanoma 80.7%

COc1cccc(/C=C/C(=O)c2ccc(NC(=O)COc3cccc4cccnc34)cc2)c1
inactive: NCI-H23 lung 99.3% | NCI-H226 lung 93.9% | NCI-H322M lung 95.5% | HOP-62 NSCLC 112% | NCI-H460 lung 101% | HOP-92 NSCLC 107% | NCI-H522 lung 90.2% | A549/ATCC NSCLC 95.2% | 786-0 renal 96.8% | COLO 205 colon 105% | DU-145 prostate 90.2% | K-562 leukemia 82.1% | MALME-3M melanoma 108% | MDA-MB-231 breast 98.4% | RXF 393 renal 107% | SF-268 CNS 96.3% | SF-295 CNS 96.6% | SF-539 CNS 101% | UACC-257 melanoma 103% | M14 melanoma 104%
